The record followed here is PubChem BioAssay (NCI).

The panel holds about 83,000 compounds, 20% with a hit somewhere; the sample as a whole holds those more often.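 Step 1: grow cells in 96-well plates. Step 2: add test compound at a single concentration. Step 3: incubate 48 h. Step 4: record percent growth.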 Unmarked numbers belong to inactive results. Calls of active or inactive are those of the source. How the source made its calls: active means growth percent below 10; inactive means the rest.

Holding throughout (assay): NCI-60 one-dose screen, 48 h (100 = growth as untreated, 0 = no growth, -100 = all killed)
One assay concerns DU-145 prostate. The conditions noted are these: 10 µM unless noted.
A further assay relates to K-562 leukemia. The conditions noted are these: 10 µM unless noted.
For a further assay, the system named is MALME-3M melanoma. The conditions noted are these: 10 µM unless noted.
For the next assay, the system named is MDA-MB-231 breast. The conditions noted are these: 10 µM unless noted.
The subject of the next assay is RXF 393 renal. The conditions noted are these: 10 µM unless noted.
The next assay relates to SF-268 CNS. The conditions noted are these: 10 µM unless noted.
The subject of the next assay is SF-295 CNS. The conditions noted are these: 10 µM unless noted.
A further assay has as its system SF-539 CNS. The conditions noted are these: 10 µM unless noted.
The next assay has as its system UACC-257 melanoma. The conditions noted are these: 10 µM.
The test system of the next assay is M14 melanoma. The conditions noted are these: 10 µM unless noted.

For `Nc1c(C(=O)Nc2ccccc2)sc2nc3c(cc12)CCC3`, the growth with DU-145 prostate was 96.8%; in the assay with K-562 leukemia, 35.4%; with MALME-3M melanoma it was 77.9%; with MDA-MB-231 breast, 80.7%; with RXF 393 renal, 95.4%; in the assay on SF-268 CNS, 94%. For the same molecule, the growth in the assay on SF-295 CNS is 106%; in the assay with SF-539 CNS it was 80.2%; with UACC-257 melanoma, 90.5%; in the assay on M14 melanoma, 69.7%.

`CCn1cc(C(=O)O)c(=O)c2cc(F)c(N3CCN(S(=O)(=O)c4ccc(Cl)cc4Cl)CC3)cc21`: the growth in the assay with DU-145 prostate was 11.6%; in the assay on K-562 leukemia, 10.9%; with MALME-3M melanoma it was -19.8% (active); in the assay on MDA-MB-231 breast, 25.5%; in the assay with RXF 393 renal, 27.9%; in the assay with SF-268 CNS, 24.6%. Besides, the growth in the assay on SF-295 CNS is -32% (active); in the assay with SF-539 CNS it was 8.88% (active); in the assay with UACC-257 melanoma, -15.2% (active); with M14 melanoma it was 15.9%.

Regarding `CC/C(=C(\c1ccc(O)cc1)c1ccc(OCCN(C)CCN(C)C(=O)CCC(=O)c2c(C)[nH]c(/C=C3\N=C(c4ccc[nH]4)C=C3OC)c2C)cc1)c1ccccc1`, the growth with DU-145 prostate was 46.9%; with K-562 leukemia, 5.83% (active); in the assay with MALME-3M melanoma it was 55.4%; in the assay with MDA-MB-231 breast it was 9.16% (active); in the assay with RXF 393 renal, 66.1%; with SF-268 CNS, 69.8%. In addition, the growth with SF-295 CNS is 95.9%; in the assay on SF-539 CNS, 63.2%; in the assay on UACC-257 melanoma, 104%; in the assay on M14 melanoma it was 20.7%.

On to `COc1ccc(-c2nc(-c3ccccc3)c(-c3ccccc3)n2C2CC2)cc1OC1CCCCC1`, for which the growth is 73.2% in the assay on DU-145 prostate; 31.4% in the assay with K-562 leukemia; 76.5% in the assay with MALME-3M melanoma; 61.2% in the assay on MDA-MB-231 breast; 73.7% in the assay with RXF 393 renal; 56.3% in the assay with SF-268 CNS. In addition, the growth was 54.8% in the assay with SF-295 CNS, 81% in the assay with SF-539 CNS, 85.1% in the assay on UACC-257 melanoma and 76.7% with M14 melanoma.

Turning to `CN(C)c1ccc(C2CC(c3ccccc3)=NN2/C=C2\SC(=O)NC2=O)cc1` (stereo not given), the growth in the assay with DU-145 prostate was 57.7%; in the assay with K-562 leukemia, 100%; with MALME-3M melanoma it was 89%; in the assay on MDA-MB-231 breast, 93.3%; in the assay with RXF 393 renal, 96.5%; in the assay on SF-268 CNS, 90.9%. Also, the growth with SF-295 CNS is 98%; in the assay on SF-539 CNS, 76%; with UACC-257 melanoma, 115%; with M14 melanoma, 93.7%.

Regarding `CC1=C(C#N)C(C)(C)C(C#N)=C(C)N1`, the growth with DU-145 prostate was 106%; in the assay with K-562 leukemia, 99.4%; with MALME-3M melanoma, 109%; with MDA-MB-231 breast it was 104%; with RXF 393 renal, 117%; in the assay with SF-268 CNS it was 100%. The growth was 96.1% in the assay with SF-295 CNS, 99.3% with SF-539 CNS, 103% in the assay with UACC-257 melanoma and 102% with M14 melanoma.

`CCN(CC)CCCC(C)N=c1cc(Nc2cc(=NC(C)CCCN(CC)CC)c3cc(OC)ccc3o2)oc2ccc(OC)cc12` (stereo not given): the growth is 2.37% (active) in the assay with DU-145 prostate; -38.4% (active) with K-562 leukemia; -80.1% (active) in the assay with MALME-3M melanoma; -51.7% (active) in the assay on MDA-MB-231 breast; -68.4% (active) with RXF 393 renal; -32.1% (active) in the assay on SF-268 CNS. The growth in the assay with SF-295 CNS was -9.83% (active); in the assay on SF-539 CNS it was -90.2% (active); with UACC-257 melanoma, -79.1% (active); in the assay on M14 melanoma, -87.9% (active).

As to `COc1ccccc1CNCCCN1C(=O)c2ccc3c4c(ccc(c24)C1=O)C(=O)N(CCCNCCCCNCCCCN)C3=O`, the growth is 9.88% (active) in the assay on DU-145 prostate; 7.51% (active) in the assay on K-562 leukemia; -83.9% (active) in the assay with MALME-3M melanoma; 8.05% (active) with MDA-MB-231 breast; 22.6% with RXF 393 renal; 4.92% (active) in the assay on SF-268 CNS. Besides, the growth in the assay with SF-295 CNS is 2.29% (active); in the assay on SF-539 CNS it was 11%; in the assay with UACC-257 melanoma it was -56.2% (active); in the assay with M14 melanoma, -5.69% (active).

On to `O=c1[nH]c2ccccc2cc1-c1nnc(Cc2ccccc2)o1`, for which the growth in the assay on DU-145 prostate is 71.1%; in the assay with K-562 leukemia, 30.8%; with MALME-3M melanoma, 55.8%; in the assay with MDA-MB-231 breast it was 79.6%; in the assay with RXF 393 renal, 76.1%; in the assay on SF-268 CNS, 78.4%. The growth in the assay with SF-295 CNS is 99.7%; in the assay on SF-539 CNS it was 80.8%; in the assay with UACC-257 melanoma, 80%; in the assay on M14 melanoma, 65.8%.

On to `Cc1cc2c(c(=O)o1)C(c1ccc(OC(=O)N3CCOCC3)cc1)C(C#N)=C(N)O2` (stereo not given), for which the growth in the assay on DU-145 prostate is 112%; in the assay with K-562 leukemia it was 98.6%; with MALME-3M melanoma it was 126%; with MDA-MB-231 breast it was 116%; in the assay on RXF 393 renal, 114%; with SF-268 CNS, 114%. The growth was 100% in the assay with SF-295 CNS, 96.5% in the assay on SF-539 CNS, 98.2% in the assay with UACC-257 melanoma and 110% with M14 melanoma.

With `COc1cc(/C=C2\C=C(c3ccc(F)cc3)N(Cc3ccccc3)C2=O)cc(OC)c1OC`, the growth in the assay with DU-145 prostate was 94.8%; with K-562 leukemia, 56.1%; with MALME-3M melanoma, 90.7%; in the assay with MDA-MB-231 breast, 78.7%; in the assay with RXF 393 renal it was 64.5%; in the assay with SF-268 CNS it was 77.4%. Besides, the growth was 83.6% in the assay with SF-295 CNS, 87% in the assay on SF-539 CNS, 79.3% in the assay with UACC-257 melanoma and 76.2% with M14 melanoma.

`O=C(CCCn1c(=O)c2sc3ccccc3c2n2nnc(-c3ccccc3)c12)NCCc1cnc[nH]1`: the growth with DU-145 prostate is -68.8% (active); in the assay on K-562 leukemia it was 82.6%; in the assay on MALME-3M melanoma, -72.2% (active); in the assay with MDA-MB-231 breast it was -70.8% (active); in the assay with RXF 393 renal, -46.2% (active); in the assay on SF-268 CNS it was -1.01% (active). Moreover, the growth with SF-295 CNS is 8.37% (active); with SF-539 CNS, -82.8% (active); with UACC-257 melanoma, -44.4% (active); in the assay on M14 melanoma, -78.6% (active).
